Assay results from the OligoGym collection.

Each sequence was assayed against SNRNP70 (assay: pooled miR-30 sensor sort-seq; sequence = guide strand). Conditions: shRNA.

First: TATTCTTTTGATAGGTCCGTAC
Second: TTGCTGTCGCCGCTCAATCTTT
The sensor-assay potency score (higher = more potent) of the first is higher: -0.682 for the first, -1.5 for the second.

In the case of TCCTCTTCTGGTACCACCGAGG, the sensor-assay potency score (higher = more potent) is reported as -1.82.

What follows are sequences tested against SNRPD1 in the same assay as above. Conditions: shRNA.

Compared with TCATGCTGACATCCACACCTGT, TCTGGTAGAATAAAATACCGAA is higher in sensor-assay potency score (higher = more potent): -0.408 for the first, 0.138 for the second.

Going from TTAAGATGTGTATTCATGCTGA to TATCCAGAGGTAAACTGTCTGG, the sensor-assay potency score (higher = more potent) falls from -0.136 to -1.01.

Compared with TTCAACATCCACAAGTAGTGTA, TAGAATAAAATACCGAATGTTA is lower in sensor-assay potency score (higher = more potent): 0.419 for the first, -0.767 for the second.

Compared with TTCTCTGTTCTTCAGGGTCATT, TGTGATTGTTCCATGGACCTGT is higher in sensor-assay potency score (higher = more potent): -1.71 for the first, 1.16 for the second.

Compared with TCAACATCCACAAGTAGTGTAT, TCTTCCTGCAACAGCTTCCCTT is lower in sensor-assay potency score (higher = more potent): -0.261 for the first, -1.09 for the second.

First: TAGATTTCACCTTAGGTTCAAC
Second: TACAGGTTCTCTGTTCTTCAGG
The sensor-assay potency score (higher = more potent) of the first is higher: -0.589 for the first, -0.643 for the second.

What follows are sequences tested against SNTG1 in the same assay as above. Conditions: shRNA.

Compared with TTTAATATTGTGCTTTGTGAGA, TTATCTGTAGAATTGCATCTCC is higher in sensor-assay potency score (higher = more potent): -0.565 for the first, 0.36 for the second.

Going from TAGGTCTTGCACTGTATCCGTT to TTGCTCGTGGTAGCAGAGCTGG, the sensor-assay potency score (higher = more potent) falls from -0.173 to -1.52.

First: TGACTTTCTAGCACACATGCAT
Second: TTAGAGTCACTTCTTCTCCAGC
The sensor-assay potency score (higher = more potent) of the first is higher: -0.281 for the first, -1 for the second.

Compared with TTGGAGCACATGCACAATCTTC, TAATGTGTCTGTATTGTTGGGA is higher in sensor-assay potency score (higher = more potent): -1.22 for the first, 0.882 for the second.

Compared with TGAAGCACTGTTTCCGTCGGTC, TTGTCTTCTGATGGTCACCGTT is lower in sensor-assay potency score (higher = more potent): -0.425 for the first, -1.02 for the second.

Going from TAGCACACATGCATAGGTCTTG to TTTGTTGCAGCATCAAAGCAGA, the sensor-assay potency score (higher = more potent) falls from 0.196 to -0.518.

What follows are sequences tested against SNX19 in the same assay as above. Conditions: shRNA.

Compared with TAAAGGACTGATTATAACCGTA, TTTCCAGTAACTTTGTCTGTTT is lower in sensor-assay potency score (higher = more potent): -0.44 for the first, -0.546 for the second.

Compared with TTCTACTCTGTCACTGTCCATG, TAACTCTACTTCCCTGACCTGG is higher in sensor-assay potency score (higher = more potent): -0.887 for the first, -0.776 for the second.

Going from TACTTCACAGTATAGAGTGTGT to TACTCTGTCACTGTCCATGTTT, the sensor-assay potency score (higher = more potent) rises from -0.265 to -0.134.

First: TGAGGTGACAGCTCGATCCAGC
Second: TTAATATACAGCACTTCCCTGT
The sensor-assay potency score (higher = more potent) of the first is higher: 0.362 for the first, 0.105 for the second.

Going from TTTCTTCACACATCCCACCCAA to TGAACTTTCGTAGATCTGGTTT, the sensor-assay potency score (higher = more potent) falls from -0.125 to -0.266.

Compared with TTATTGAGGTGACAGCTCGATC, TAGATCTGGTTTCTCCTCCAGA is higher in sensor-assay potency score (higher = more potent): -1.16 for the first, -0.172 for the second.
